Data: PubChem BioAssay (Tox21)
Records with an inconclusive call do not appear. Entries that show only a call come without a potency. Where a structure was tested more than once in an assay, its records may differ in their call. Active and inactive are the calls of the source. Calls follow the shape of the dose curve; as a rule, active = well fitted cell-killing curve with a large enough effect in the repeat runs; inconclusive = weak or mixed curves, or effect the other way; inactive = flat fitted curve, though single readings scatter.

Assay: Human pregnane X receptor (PXR) small molecule agonists, qHTS cell viability counter screen (AID 1346977); also: nearly all actives have a fitted effect of over 50% in size
Conditions: PXR-Luc HepG2 viability, CellTiter-Fluor, 24 h; series mostly up to 92.4 µM; activity change, negative = cytotoxicity: at the top concentration
Description: U.S. Tox21 Program National Center for Advancing Translational Sciences [NCATS] NIH Chemical Genomics Center [NCGC] U.S. Environmental Protection Agency [EPA] National Institutes of Environmental Health Sciences [NIEHS] National Toxicology Program [NTP] U.S. Food and Drug Administration [FDA] Tox21 Assay Overview: The human pregnane X receptor (hPXR) regulates the expression of several drug metabolizing enzymes and induction of these proteins is a major mechanism for developing drug resistance in cancer. One such key enzyme catalyzing the drug metabolism is cytochrome P450 3A4 (CYP3A4). Changes in CYP3A4 expression affect drug metabolism, thereby reducing the therapeutic efficacy and altering toxicological response to a drug and which finally causes adverse drug interaction. To screen Tox21 libraries for compounds that activate hPXR-mediated CYP3A4 gene expression, PXR-Luc HepG2 cells were used. Also cytotoxicity of the compounds was tested in parallel by measuring the cell viability using CellTiter-Fluor assay system in the same wells.
Tox21 Assay Protocol Summary: PXR-Luc HepG2 cells were dispensed at 2,000 per well in 5uL of assay medium containing 5% charcoal-stripped FBS into white solid bottom 1536-well plates (Corning Life Sciences, Corning, NY) using a Multidrop Combi (Thermo Scientific, Waltham, MA) dispenser. The assay plates were incubated at 37 C and 5% CO2 for 5hr, and then 23nL of compounds dissolved in DMSO and positive control were transferred using a Pintool station (Wako, San Diego, CA). The assay plates were incubated at 37C and 5% CO2 for 24hr. For cytotoxicity read, after 23hr incubation at 37C, 1uL CellTiter-Fluor reagent (Promega Corporation, Madison, WI) was added to each well of the assay plates using Flying Reagent Dispenser (FRD, Aurora Discovery, San Diego, CA). After 1hr incubation at 37C and 5% CO2, the fluorescence signal was quantified using a ViewLux plate reader (PerkinElmer, Shelton, CT).
Potency is read from the fitted curve at half-maximal effect.

Row | SMILES | Potency | activity change, negative = cytotoxicity
1 | O=C(O)COc1ccccc1 | inactive | 
2 | CC(C)(C)C(=O)CCl | inactive | 
3 | O=C(O)CCCc1ccc(N(CCCl)CCCl)cc1 | inactive | 
4 | COC(C)(C)CCCC(C)C/C=C/C(C)=C/C(=O)OC(C)C (stereo not given) | inactive | 
5 | Cc1ccc(N)cc1 | inactive | 
6 | CCOC(=O)CC(SP(=O)(OC)OC)C(=O)OCC (stereo not given) | inactive | 
7 | CNC(=O)O/N=C(\SC)C(=O)N(C)C | inactive | 
8 | COC(=O)Nc1cccc(OC(=O)Nc2cccc(C)c2)c1 | inactive | 
9 | CSc1nnc(C(C)(C)C)c(=O)n1N | inactive | 
10 | Cl[C@H]1OCCO[C@@H]1Cl | inactive | 
11 | CCOP(=S)(OCC)Oc1ccc([N+](=O)[O-])cc1 | inactive | 
12 | COS(=O)(=O)OC | inactive | 
13 | CCNc1nc(Cl)nc(NC(C)C)n1 | inactive | 
14 | CNC(=O)O/N=C/C(C)(C)S(C)=O (stereo not given) |  | -0.237% (inactive)
15 | CCCCC(CC)C(=O)Cl (stereo not given) | inactive | 
16 | Nc1ncc([N+](=O)[O-])s1 |  | -0.808% (inactive)
17 | Sc1ccccc1 | inactive | 
18 | Oc1ccc(Cl)cc1 | inactive | 
19 | CN(C)CCC#N | inactive | 
20 | CNC(=O)O/N=C/C(C)(C)S(C)(=O)=O | inactive | 

Row | SMILES | Potency | activity change, negative = cytotoxicity
21 | OCC(O)CCl (stereo not given) | inactive | 
22 | Cc1cccc(C)c1NC(=O)CN1CCCC1=O | inactive | 
23 | OCCCCO | inactive | 
24 | C[C@H]1C(=O)O[C@@H]2CCN3CC=C(COC(=O)[C@](C)(O)[C@]1(C)O)[C@H]23 | inactive | 
25 | Cc1cccc(N)c1C | inactive | 
26 | N#CN=C(N)N | inactive | 
27 | CNC(=O)Oc1cccc2ccccc12 | inactive | 
28 | CCCOC(=O)c1ccccc1C(=O)OCCC | inactive | 
29 | CN1C(=O)CCS(=O)(=O)C1c1ccc(Cl)cc1 (stereo not given) | inactive | 
30 | Cc1cc(O)ccc1Cl | inactive | 
31 | CN(C)C(=O)C(c1ccccc1)c1ccccc1 | inactive | 
32 | O=C(O)c1cc(Oc2ccc(C(F)(F)F)cc2Cl)ccc1[N+](=O)[O-] | inactive | 
33 | OCc1ccco1 | inactive | 
34 | FC(F)(F)c1ccc(Cl)cc1 | inactive | 
35 | Cc1cccc(N)c1 | inactive | 
36 | COc1cc(-c2ccc(N)c(OC)c2)ccc1N | inactive | 
37 | Nc1ccc(N)cc1 | 54.5 µM (active) and inactive | 
38 | CCSC(=O)N1CCCCCC1 | inactive | 
39 | Cl/C=C/Cl | inactive | 
40 | Nc1ccc([As](=O)(O)O)cc1 | inactive | 
